# Source: PubChem BioAssay (NCI)
# Compounds without any hit were thinned out: in the full panel of roughly 83,000, 20% have a hit.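 The endpoint reported here, percent growth, reads 100 for growth as untreated, 0 for no net growth and -100 for all cells dead.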 Unmarked numbers belong to inactive results. The source made the active and inactive calls. The calls were made as follows: active = growth percent below 10; inactive = the rest.
# What was measured:
# Experiment in all cases: NCI-60 one-dose screen, 48 h (100 = growth as untreated, 0 = no growth, -100 = all killed)
# Conditions in all cases: 10 µM unless noted
# SK-MEL-2 melanoma = tested on: SK-MEL-2 melanoma
# EKVX NSCLC = tested on: EKVX NSCLC
# SN12C renal = tested on: SN12C renal
# UO-31 renal = tested on: UO-31 renal
# ACHN renal = tested on: ACHN renal
# CAKI-1 renal = tested on: CAKI-1 renal
# CCRF-CEM leukemia = tested on: CCRF-CEM leukemia
# MOLT-4 leukemia = tested on: MOLT-4 leukemia
# SR leukemia = tested on: SR leukemia
# RPMI-8226 leukemia = tested on: RPMI-8226 leukemia
# OVCAR-8 ovarian = tested on: OVCAR-8 ovarian
# OVCAR-5 ovarian = tested on: OVCAR-5 ovarian
# OVCAR-4 ovarian = tested on: OVCAR-4 ovarian
# IGROV1 ovarian = tested on: IGROV1 ovarian
# OVCAR-3 ovarian = tested on: OVCAR-3 ovarian
# HS 578T breast = tested on: HS 578T breast
# NCI/ADR-RES ovarian = tested on: NCI/ADR-RES ovarian
# TK-10 renal = tested on: TK-10 renal
# A498 renal = tested on: A498 renal
# SK-OV-3 ovarian = tested on: SK-OV-3 ovarian
Compound,growth (SK-MEL-2 melanoma),growth (EKVX NSCLC),growth (SN12C renal),growth (UO-31 renal),growth (ACHN renal),growth (CAKI-1 renal),growth (CCRF-CEM leukemia),growth (MOLT-4 leukemia),growth (SR leukemia),growth (RPMI-8226 leukemia),growth (OVCAR-8 ovarian),growth (OVCAR-5 ovarian),growth (OVCAR-4 ovarian),growth (IGROV1 ovarian),growth (OVCAR-3 ovarian),growth (HS 578T breast),growth (NCI/ADR-RES ovarian),growth (TK-10 renal),growth (A498 renal),growth (SK-OV-3 ovarian) [%]
Cc1ccc(Nc2cc(=S)nc(N)[nH]2)cc1C,99.9%,79%,92.4%,81.4%,91.2%,90.5%,112%,97.4%,97.5%,100%,97.4%,100%,108%,96%,115%,98.6%,105%,–,–,–
CCCCCCCCCCCCC1CCC/C=C\CCC(=O)O1 (centres undefined),96.2%,97.1%,–,90.4%,107%,111%,76.4%,-8.63% (active),71.4%,94%,100%,102%,109%,102%,102%,107%,102%,97.7%,117%,95.3
O=C1OC(=O)C2C1CC=CC2c1ccccc1 (centres undefined),97.3%,90.9%,87.6%,88.9%,104%,102%,84.2%,90.6%,55%,93.8%,95.3%,85.6%,83.4%,84.6%,104%,76.7%,91.1%,–,–,81.8
ClCC1(Cn2cnc3c(Cl)nc(Cl)nc32)COC1,90.7%,100%,95.6%,88.7%,94.9%,49%,71.5%,87.7%,86.1%,87.7%,105%,99.5%,93.3%,90.8%,84.4%,50.9%,106%,–,89.6%,93.8
CCCCCOc1ccc(/C=N/Nc2cc(C)nc3ccc(Br)cc23)cc1,105%,76.3%,-88.8% (active),-94.1% (active),-26.2% (active),43.6%,3.51% (active),-21.8% (active),-9.53% (active),-8.25% (active),-46.3% (active),106%,4.88% (active),-11.7% (active),-83.2% (active),85.5%,63.6%,–,–,102
N/C(=N\N=C\c1cc2ccccc2s1)N/N=C/c1cc2ccccc2s1,109%,95.6%,96.9%,87.7%,107%,95.3%,99.2%,101%,96.8%,99.8%,107%,104%,102%,93.7%,107%,102%,–,–,96.5%,94.3
O=C(NNc1nc(Cl)nc(N2CCN(C(c3ccccc3)c3ccccc3)CC2)n1)c1ccccc1,-27% (active),64%,-24.2% (active),68.9%,-39% (active),-51.9% (active),-25.1% (active),-39.2% (active),-37.4% (active),57.8%,3.15% (active),88.7%,-16.1% (active),-92.6% (active),-90.5% (active),36.3%,20.7%,–,–,128
Cn1c(COC(=O)N2CCCCC2)nc2c(N3CCOCC3)nc(-c3ccccc3)nc21,-79.6% (active),-59.4% (active),-86.1% (active),-99.3% (active),-100% (active),-88% (active),-6.4% (active),-5.2% (active),0.966% (active),-29.5% (active),-6.61% (active),-79.8% (active),-78.4% (active),-80.6% (active),-85.3% (active),-36.1% (active),-8.64% (active),–,-21.7% (active),60.2
COc1ccc(C(O)c2cc3c(N)c(C(=O)Nc4ccc(Br)cc4)sc3nc2C)cc1 (centres undefined),33.7%,32%,36%,43%,37.8%,32.5%,6.36% (active),17.5%,–,-4.62% (active),30.6%,59%,42.9%,43.6%,-34.9% (active),3.84% (active),18.5%,–,-1.93% (active),27.7
CCCNC(=O)Oc1ccc(/C(=C(\C)c2ccccc2)c2ccc(OCCN3CCCCC3)cc2)cc1,90.6%,82.2%,71.4%,46.5%,91%,65.8%,72.2%,60.1%,9.19% (active),–,75.3%,78.2%,83%,84.8%,75.6%,66.8%,77.2%,–,–,79.3
COc1ccc(C2CC(n3nnnc3-c3ccccc3)=NN2)cc1 (centres undefined),69.3%,66.2%,78.1%,35.3%,42.1%,8.64% (active),39.6%,50.3%,–,62.5%,61.6%,66.4%,–,64.8%,75.1%,99%,49.9%,–,–,–
COc1cccc(/C=C2\COc3ccc(-c4ccccc4)cc3C2=O)c1,-46.4% (active),99.9%,31.4%,-38.1% (active),–,50.8%,-32.7% (active),-28.2% (active),–,–,3.02% (active),49.6%,65.2%,4.34% (active),-44% (active),-9.75% (active),5.38% (active),–,45.6%,74.3
CN1C2CCC1CN(c1cnc(C(=O)Nc3cc(F)cc4cccnc34)cn1)C2,109%,45.9%,–,28.3%,24.4%,46.6%,28.3%,21.1%,22.4%,44.5%,54.4%,70.3%,8.7% (active),6.34% (active),20.4%,54.6%,42.1%,77.2%,74.9%,81.9
CC(=O)c1cc2c(N)c(C(=O)Nc3cncc4ccccc34)sc2nc1C,91.2%,100%,–,80.1%,97.1%,83.8%,104%,90.3%,77.5%,94.9%,104%,104%,113%,104%,110%,95.3%,104%,119%,–,93.6
CC(=O)CCSc1ccc(OC(C)=O)cc1,99.5%,105%,–,87.3%,103%,–,75.3%,94.1%,90.1%,92.8%,96.6%,111%,107%,114%,104%,106%,106%,96.3%,95.8%,101
COc1cc(C2CC(c3cccc(Nc4ccncc4)c3)=NN2c2cc(Cl)cc(Cl)c2)cc(OC)c1OC (centres undefined),71.4%,65.8%,–,28.4%,-66.5% (active),8.57% (active),-17.5% (active),-22.7% (active),0.528% (active),-13.7% (active),-8.55% (active),65.1%,6.43% (active),-2.86% (active),3.71% (active),0.285% (active),51.4%,34%,84%,76.2
CN(C)C(=O)OCc1nc2c(N3CCOCC3)nc(-c3ccccc3)nc2n1C,-73.5% (active),-56.8% (active),–,-100% (active),-99.8% (active),-91.7% (active),-12% (active),-3.34% (active),4.42% (active),-30% (active),-5.95% (active),-85.5% (active),-82.2% (active),-95.2% (active),-78.1% (active),-35.2% (active),-8.35% (active),-77.7% (active),-32.3% (active),59.7
CC(=O)N1N=C(c2cccc(Nc3ccncc3)c2)CC1c1ccccc1 (centres undefined),100%,83.9%,–,80.6%,94.6%,77.2%,84.1%,81.4%,58.3%,76.2%,88.9%,90.1%,89.7%,96%,91.7%,83.4%,91.9%,99.5%,70%,84.2
